Measurements: PubChem BioAssay (NCATS)
Results filed as inconclusive are left out. Entries that show only a call come without a potency. Calls of active or inactive are those of the source. Calls come from the whole dose curve; as a rule, active = well fitted curve in the direction sought with a large enough effect; inconclusive = small, poorly fitted or top-dose-only effect, or another doubt; inactive = no such curve, though single readings can be large; an effect the other way counts as inactive or inconclusive.

Legend:
[1] = Primary qHTS for inhibitors of nuclear receptor binding SET domain protein 2 (NSD2) in an isogenic RCH-ACV NSD2 p.E1099K mutant (9B) (AID 1645876)
[2] = Primary qHTS for inhibitors of nuclear receptor binding SET domain protein 2 (NSD2) in an RCH-ACV wild type WT cells (2C) (AID 1645877)
Note: nearly all actives have a fitted effect of over 70% in size.
Potency is the fitted concentration of half-maximal effect.

Row | SMILES | Potency [1] | Potency [2] | activity change, negative = viability loss [1] | activity change, negative = cell killing [2]
1 | CC(=O)OCCC(C)CCC1C(C)(O)CCC2C(C)(C)CCCC21C (stereo unspecified) | inactive | inactive |  | 
2 | C/C=C(\C)C(=O)O[C@H]1[C@H](O)[C@]2(COC(C)=O)[C@H](O)C[C@]3(C)C(=CCC4[C@@]5(C)CC[C@H](O[C@@H]6O[C@H](C(=O)O)[C@@H](O[C@@H]7O[C@H](CO)[C@@H](O)[C@H](O)[C@H]7O)[C@H](O)[C@H]6O[C@@H]6O[C@H](CO)[C@@H](O)[C@H](O)[C@H]6O)[C@](C)(CO)C5CC[C@]43C)[C@@H]2CC1(C)C (stereo partly specified) |  |  | 0.0444% [at 9.23 µM] (inactive) | -12.8% [at 9.23 µM] (inactive)
3 | C=C1C(OC(C)=O)C(=O)C2C(C)(C)C(OC(C)=O)CCC2(C)C1CC(OC(C)=O)/C(C)=C/COC(C)=O (stereo unspecified) | inactive | inactive |  | 
4 | Cc1c(CN(C)C(=O)/C=C/c2cnc3c(c2)CCC(=O)N3)oc2ccccc12 | inactive | inactive |  | 
5 | CC(=O)c1c(C)cc(O)cc1O[C@@H]1O[C@H](CO)[C@@H](O)[C@H](O)[C@H]1O | inactive | inactive |  | 
6 | C[C@]12CCC[C@](C)(C(=O)O)C1CCC13C=C(CO)C(CCC12)C3 (stereo partly specified) | inactive | inactive |  | 
7 | C=CC(C)(O)CC/C=C(\C)C(=O)OC1CC2(C(=O)O)CCC3(C)C(=CCC4C5(C)CCC(OC6OC(COC7OCC(O)C(O)C7O)C(O)C(OC7OCC(O)C(O)C7O)C6OC6OC(CO)C(O)C(O)C6OC6OCC(O)C(O)C6O)C(C)(C)C5CCC43C)C2CC1(C)C (stereo unspecified) |  |  | -9.57% [at 9.23 µM] (inactive) | -5.78% [at 9.23 µM] (inactive)
8 | CCC(NC(=O)CC(NC(=O)C(CO)NC(=O)C(CC)NC(=O)c1ccc[nH]1)c1ccccc1)C(=O)O (stereo unspecified) | inactive | inactive |  | 
9 | OCCc1ccc(O[C@@H]2O[C@H](CO)[C@@H](O)[C@H](O)[C@H]2O)c(O)c1 | inactive | inactive |  | 
10 | C[C@@H]1C(=O)O[C@H]2[C@H]1CC[C@@]1(C)C(=O)C=C[C@](C)(O)[C@H]21 | inactive | inactive |  | 
11 | C=C1C(O[C@@H]2O[C@H](CO)[C@@H](O)[C@H](O)[C@@H]2O)CC2C(C)(C)C(O)CCC2(C)C1CC/C(C)=C\CO (stereo partly specified) | inactive | inactive |  | 
12 | CC(C)(O)C1CC=C(C(=O)OCC2OC(Oc3c(O)cc(C(=O)O)cc3O)C(O)C(O)C2O)CC1 (stereo unspecified) | inactive | inactive |  | 
13 | C=C1C2=CC(O)C(C)C1(C)CC/C(C)=C/CCC1(C)OC1C2=O (stereo unspecified) | inactive | inactive |  | 
14 | C[C@H]1CC[C@@]2(OC1)O[C@H]1CC3C4CC=C5C[C@H](O)C[C@@H](O[C@@H]6O[C@@H](C)[C@H](O)[C@@H](O)[C@H]6O[C@@H]6O[C@@H](C)[C@H](O)[C@@H](O)[C@H]6O)[C@]5(C)C4CC[C@]3(C)[C@H]1[C@@H]2C (stereo partly specified) | inactive | inactive |  | 
15 | C[C@H]1[C@H](C)CC[C@]2(C(=O)O)CC[C@]3(C)C(=CC[C@@H]4[C@@]5(C)C[C@@H](O)[C@H](O)[C@@](C)(CO)[C@@H]5CC[C@]43C)[C@H]12 | inactive | inactive |  | 
16 | C[C@H]1[C@H](C)CC[C@]2(C(=O)O[C@@H]3O[C@H](CO)[C@@H](O)[C@H](O)[C@H]3O)CC[C@]3(C(=O)O)C(=CCC4[C@@]5(C)CC[C@H](O[C@@H]6O[C@H](CO)[C@@H](O)[C@H](O)[C@H]6O)C(C)(C)C5CC[C@]43C)[C@H]12 (stereo partly specified) |  |  | -7.26% [at 9.23 µM] (inactive) | -8.94% [at 9.23 µM] (inactive)
17 | Cc1nnc(C(C)C)n1C1CC2CCC(C1)N2CCC(NC(=O)C1CCC(F)(F)CC1)c1ccccc1 (stereo unspecified) | inactive | inactive |  | 
18 | Cc1nnc(C(C)C)n1C1CC2CCC(C1)N2CC[C@H](NC(=O)C1CCC(F)(F)CC1)c1ccccc1 (stereo partly specified) | inactive | inactive |  | 
19 | CC(C)(OC1OC(CO)C(O)C(O)C1O)C1CCC(O)(CO)C2CC(O)C(C)(O)C2C1 (stereo unspecified) | inactive | inactive |  | 
20 | CC(C)C1(O[C@@H]2O[C@H](CO)[C@@H](O)[C@H](O)[C@H]2O)CC=C(CO)CC1 (stereo partly specified) | inactive | inactive |  | 
21 | O=C(c1ccc(NS(=O)(=O)c2cccc3cccnc23)cc1)N1CCN(CC2CC2)CC1 | inactive | inactive |  | 
22 | C=C1CCC[C@]2(C)C[C@]3(O)OC(=O)C(C)=C3C[C@@H]12 | inactive | inactive |  | 
23 | Cc1cc(O)cc(Oc2cc(C)c(C(=O)O)c(O)c2)c1 | inactive | inactive |  | 
24 | CC1CCC(=O)CC(O)C(O)CC(=O)O1 (stereo unspecified) | inactive | inactive |  | 
25 | CC1=CCC2C(C)(CO)CCCC2(C)C1CC12OC1C(O)C(CO)=CC2O (stereo unspecified) | inactive | inactive |  | 
26 | CCCCC(=O)OCC(=O)[C@]1(O)Cc2c(O)c3c(c(O)c2[C@@H](O[C@H]2C[C@H](NC(=O)C(F)(F)F)[C@H](O)[C@H](C)O2)C1)C(=O)c1c(OC)cccc1C3=O | 0.263 µM (active) | 0.166 µM (active) |  | 
27 | CC1CC(=O)C2=C(O1)OC1(C)CCC3C(C)(C)C=CC(=O)C3(C)C1C2 (stereo unspecified) | inactive | inactive |  | 

Row | SMILES | Potency [1] | Potency [2] | activity change, negative = viability loss [1] | activity change, negative = cell killing [2]
28 | COc1cc(C/C(=C/NC(C)=O)N(CC(=O)Cc2ccccc2)C(C)=O)cc2c1OCO2 | inactive | inactive |  | 
29 | COc1ccc(/C=C/C(=O)O[C@@H]2[C@@H](OC(C)=O)[C@@H](OC(C)=O)[C@H](O[C@H]3[C@@H]4C=CO[C@@H](O[C@@H]5O[C@H](CO)[C@@H](O)[C@H](O)[C@H]5O)[C@@H]4[C@@]4(CO)O[C@@H]34)O[C@H]2C)cc1O | inactive | inactive |  | 
30 | COC(=O)c1ccc(O[C@@H]2O[C@H](CO)[C@@H](O)[C@H](O)[C@H]2O)c(OC)c1 | inactive | inactive |  | 
31 | C=CC1(C)CC2=CCC3C(C)(C(=O)O)CCCC3(C)C2CC1OC(C)=O (stereo unspecified) | inactive | inactive |  | 
32 | CC1(C)C(=O)N2c3ccccc3[C@]3(CC(n4cnc5ccccc5c4=O)C(=O)O3)[C@H]2N1O (stereo partly specified) | inactive | inactive |  | 
33 | CNC(=O)[C@H]1O[C@@H](n2cnc3c(NCc4ccc(N)c(I)c4)ncnc32)[C@H](O)[C@@H]1O |  |  | -0.539% [at 9.23 µM] (inactive) | 2.39% [at 9.23 µM] (inactive)
34 | O=C(O)Cc1nn(Cc2nc3cc(C(F)(F)F)ccc3s2)c(=O)c2nccnc12 | inactive | inactive |  | 
35 | Cc1coc2c1CC1OC1(C)CCC1OC1(C)C2 (stereo unspecified) | inactive | inactive |  | 
36 | CC12CCC3C(C)(C)C(O)CCC3(C)C1Cc1c(oc(C(=O)O)cc1=O)O2 (stereo unspecified) | inactive | inactive |  | 
37 | C/C=C1\[C@H](O[C@@H]2O[C@H](CO)[C@@H](O)[C@H](O)[C@H]2O)OC=C(C(=O)OC)[C@H]1CC(=O)OC | inactive | inactive |  | 
38 | C=C1CC2C3(C)C(OC(C)=O)CC(=O)OC(C)(C)C3C(O)C(OC(C)=O)C2(C)C2C(=O)OC(C)C(=O)C12C (stereo unspecified) | inactive | inactive |  | 
39 | COc1cc(/C=C/C(=O)O[C@H]2[C@H](O)[C@@H](CO)O[C@@]2(CO)O[C@H]2O[C@H](COC(=O)c3ccc(O)cc3)[C@@H](O)[C@H](O)[C@H]2O)cc(OC)c1OC | inactive | inactive |  | 
40 | O=C1NCc2nc3ccccc3c(=O)n2C1Cc1c[nH]c2ccccc12 (stereo unspecified) | inactive | inactive |  | 
41 | CC(C)C(=O)O[C@@H]1[C@@H](O)[C@@H](O[C@H]2O[C@H](CO)[C@@H](O)[C@H](O)[C@H]2O)O[C@H](CO)[C@H]1O | inactive | inactive |  | 
42 | COC(=O)C1=COC(OC2OC(CO)C(O)C(O)C2O)C2C1CC(OC(=O)C(O)CC(=O)O)C2C (stereo unspecified) | inactive | inactive |  | 
43 | C[C@@H]1O[C@@H](O[C@H]2[C@H](O[C@H]3[C@H](O[C@H]4CC[C@@]5(C)C(CC[C@]6(C)C5CC=C5[C@@H]7CC(C)(C(=O)O)C[C@@H](O)[C@]7(C)CC[C@]56C)[C@@]4(C)CO)O[C@H](C(=O)O)[C@@H](O)[C@@H]3O)O[C@H](CO)[C@H](O)[C@@H]2O)[C@H](O)[C@H](O)[C@H]1O (stereo partly specified) |  |  | -4.48% [at 9.23 µM] (inactive) | -5.72% [at 9.23 µM] (inactive)
44 | C[C@@H]1CC[C@H]2C(C)(C)[C@H](O)[C@H](O)C[C@]2(C)[C@@]12Cc1c(O)cc3c(c1O2)CNC3=O | inactive | inactive |  | 
45 | COc1cc(C(=O)OC[C@H]2O[C@H](O[C@@]3(CO)O[C@@H](CO)[C@H](O)[C@H]3O)[C@H](O)[C@@H](O)[C@@H]2O)ccc1O | inactive | inactive |  | 
46 | COc1c2c(c(C)c3c1C(=O)OC3)O[C@@]1(C)C[C@@H](O)[C@]34O[C@](OC)(CC[C@]3(C)[C@H]1C2)OC4(C)C | inactive | inactive |  | 
47 | CCC/C=C/C(=O)O[C@H]1CC(C)(C)CC2[C@]13[C@H](O)O[C@@]21CCC2[C@@]4(C)CC[C@H](O[C@@H]5O[C@H](C(=O)O)[C@@H](O)[C@H](O[C@@H]6O[C@H](CO)[C@H](O)[C@H](O)[C@H]6O[C@@H]6O[C@@H](C)[C@H](O)[C@@H](O)[C@H]6O[C@@H]6OC[C@](O)(CO)[C@H]6O)[C@H]5O[C@@H]5O[C@H](CO)[C@H](O)[C@H](O)[C@H]5O)C(C)(C)C4CC[C@@]2(C)[C@]1(C)C[C@H]3OC(C)=O (stereo partly specified) |  |  | -22.9% [at 9.23 µM] (inactive) | -16.1% [at 9.23 µM] (inactive)
48 | CC(C)NC[C@H](O)COc1ccc(CCOCC2CC2)cc1 | inactive | inactive |  | 
49 | COc1cc(C[C@H]2COC(=O)[C@@H]2Cc2ccc(O)c(OC)c2)ccc1O | inactive | inactive |  | 
50 | C=C1CC[C@H]2[C@@H](/C=C(\C)C(=O)[C@@]3(OC(C)=O)C[C@H](C)[C@H](OC(C)=O)[C@@H]3[C@H]1OC(C)=O)C2(C)C | inactive | inactive |  | 
51 | CC1NC(=O)C(Cc2c[nH]c3ccccc23)NC1=O (stereo unspecified) | inactive | inactive |  | 
52 | NC(=O)c1cccc(-c2cc(O)cc(OC(=O)NC3CCCCC3)c2)c1 | inactive | inactive |  | 
53 | CC(=O)O[C@H]1[C@H](Oc2ccccc2COC(=O)C2(O)C=CCCC2=O)O[C@H](CO)[C@@H](O)[C@@H]1O (stereo partly specified) | 8.93 µM (active) | 7.09 µM (active) |  | 
